# The source made the active and inactive calls.
# Tests used:
# [1] = binders of probe aFSTL3 on microarray, primary screen, stem cell growth factor project, biochemical, small-molecule microarray, fluorescence 635/667 (AID 1064); conditions: higher = more signal;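 note: measures binding of the biotinylated anti-FSTL3 antibody to printed compounds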
# [2] = binders from COS7 lysate, DM2A8 probe, primary screen, torsin A project, cell lysate, small-molecule microarray, fluorescence 635/667 (AID 1065); conditions: higher = more signal, COS7 lysate expressing mutant human TOR1A
# [3] = binders of probe aFGF2 on microarray, primary screen, stem cell growth factor project, biochemical, small-molecule microarray, fluorescence 635/667 (AID 1067); conditions: higher = more signal;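 note: measures binding of biotinylated aFGF2 protein to printed compounds on slides; z-score merges feature fluorescence and signal-to-noise across triplicate slides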
# [4] = binders of probe aFGF10 on microarray, primary screen, stem cell growth factor project, biochemical, small-molecule microarray, fluorescence 635/667 (AID 1071); conditions: higher = more signal;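 note: score merges 667 nm spot intensity and signal to noise from triplicate slides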
# [5] = molecular target: Neurogenic locus notch homolog protein 2 (Homo sapiens) (UniProt Q04721); assay: Notch2 binders on small-molecule microarrays, primary screen, biochemical, small-molecule microarray, 635 nm fluorescence, stem cell growth factors (AID 1073); conditions: Notch2 binding, higher = more signal
# Chain of Neurogenic locus notch homolog protein 2 (Homo sapiens) (Q04721 whole entry, looked up, canonical isoform): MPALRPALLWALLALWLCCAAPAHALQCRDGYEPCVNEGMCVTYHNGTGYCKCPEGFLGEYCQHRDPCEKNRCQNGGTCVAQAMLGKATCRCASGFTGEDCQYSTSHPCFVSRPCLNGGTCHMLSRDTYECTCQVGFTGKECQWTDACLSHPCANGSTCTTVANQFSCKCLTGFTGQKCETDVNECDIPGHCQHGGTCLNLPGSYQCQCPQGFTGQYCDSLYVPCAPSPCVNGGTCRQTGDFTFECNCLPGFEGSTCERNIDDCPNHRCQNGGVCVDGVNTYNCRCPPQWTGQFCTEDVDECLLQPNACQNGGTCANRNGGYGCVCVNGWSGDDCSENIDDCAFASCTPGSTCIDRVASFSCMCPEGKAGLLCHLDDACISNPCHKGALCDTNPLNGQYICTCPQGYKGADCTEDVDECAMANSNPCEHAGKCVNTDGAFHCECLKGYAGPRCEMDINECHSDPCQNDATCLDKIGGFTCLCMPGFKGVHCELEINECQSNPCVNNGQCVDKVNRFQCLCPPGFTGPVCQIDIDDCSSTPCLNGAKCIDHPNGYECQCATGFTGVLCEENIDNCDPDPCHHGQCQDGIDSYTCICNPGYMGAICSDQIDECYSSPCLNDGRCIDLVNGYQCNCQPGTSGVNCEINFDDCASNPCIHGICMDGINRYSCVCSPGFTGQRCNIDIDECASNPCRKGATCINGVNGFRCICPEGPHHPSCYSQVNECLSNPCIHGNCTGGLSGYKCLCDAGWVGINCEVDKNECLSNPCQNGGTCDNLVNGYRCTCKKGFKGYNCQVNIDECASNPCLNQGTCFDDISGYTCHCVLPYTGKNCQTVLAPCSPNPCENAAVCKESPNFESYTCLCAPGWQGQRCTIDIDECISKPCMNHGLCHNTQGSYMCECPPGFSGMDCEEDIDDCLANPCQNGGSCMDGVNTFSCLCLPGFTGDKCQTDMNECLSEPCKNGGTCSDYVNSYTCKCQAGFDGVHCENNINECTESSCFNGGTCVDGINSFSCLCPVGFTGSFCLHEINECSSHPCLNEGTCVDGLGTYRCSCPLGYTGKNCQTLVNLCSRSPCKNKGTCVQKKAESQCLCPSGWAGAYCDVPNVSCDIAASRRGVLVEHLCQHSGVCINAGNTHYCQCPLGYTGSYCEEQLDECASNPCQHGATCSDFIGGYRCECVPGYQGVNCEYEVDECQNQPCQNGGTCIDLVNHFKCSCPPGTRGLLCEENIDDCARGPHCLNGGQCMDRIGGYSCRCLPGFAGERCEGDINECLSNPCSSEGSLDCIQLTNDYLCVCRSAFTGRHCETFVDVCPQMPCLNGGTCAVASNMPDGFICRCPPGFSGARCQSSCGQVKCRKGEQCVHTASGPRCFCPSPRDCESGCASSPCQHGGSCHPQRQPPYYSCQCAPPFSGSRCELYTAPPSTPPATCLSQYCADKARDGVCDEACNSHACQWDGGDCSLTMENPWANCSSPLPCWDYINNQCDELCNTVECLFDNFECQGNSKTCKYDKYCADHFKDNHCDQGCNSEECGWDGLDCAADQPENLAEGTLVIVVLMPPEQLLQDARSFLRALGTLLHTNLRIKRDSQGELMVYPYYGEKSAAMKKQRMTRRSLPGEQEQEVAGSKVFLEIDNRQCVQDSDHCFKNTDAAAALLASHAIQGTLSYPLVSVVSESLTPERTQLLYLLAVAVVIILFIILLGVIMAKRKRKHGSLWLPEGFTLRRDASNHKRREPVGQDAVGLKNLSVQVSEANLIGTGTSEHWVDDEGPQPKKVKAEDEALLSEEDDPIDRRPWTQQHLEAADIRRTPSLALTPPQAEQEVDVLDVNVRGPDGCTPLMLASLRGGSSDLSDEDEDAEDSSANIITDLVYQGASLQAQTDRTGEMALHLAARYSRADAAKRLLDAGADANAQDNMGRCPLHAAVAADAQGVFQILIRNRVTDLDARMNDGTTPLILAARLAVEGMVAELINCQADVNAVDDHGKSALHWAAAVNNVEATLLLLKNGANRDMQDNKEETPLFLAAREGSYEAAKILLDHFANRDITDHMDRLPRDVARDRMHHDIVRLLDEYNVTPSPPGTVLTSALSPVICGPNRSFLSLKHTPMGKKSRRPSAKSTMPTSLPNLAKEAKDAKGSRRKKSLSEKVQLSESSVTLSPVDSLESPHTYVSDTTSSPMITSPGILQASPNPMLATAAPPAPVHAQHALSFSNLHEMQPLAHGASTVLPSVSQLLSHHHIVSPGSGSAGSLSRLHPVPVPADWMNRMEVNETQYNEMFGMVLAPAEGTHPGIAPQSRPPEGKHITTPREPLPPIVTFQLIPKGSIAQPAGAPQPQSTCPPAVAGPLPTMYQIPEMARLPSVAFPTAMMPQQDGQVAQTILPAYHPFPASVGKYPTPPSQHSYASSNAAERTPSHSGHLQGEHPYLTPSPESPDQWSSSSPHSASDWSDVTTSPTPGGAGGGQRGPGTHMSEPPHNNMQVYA
# [6] = molecular target: Pro-neuregulin-1, membrane-bound isoform (Homo sapiens) (UniProt Q02297); assay: NRG1 binders on small-molecule microarrays, primary screen, psychiatric disease protein project, biochemical, small-molecule microarray, fluorescence 635/667 (AID 1075); conditions: NRG1 binding, 635 nm fluorescence, higher = more signal;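 note: score combines 667 nm spot fluorescence with signal to noise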
# Chain of Pro-neuregulin-1, membrane-bound isoform (Homo sapiens) (Q02297 whole entry, looked up, the tested form may be a part, canonical isoform): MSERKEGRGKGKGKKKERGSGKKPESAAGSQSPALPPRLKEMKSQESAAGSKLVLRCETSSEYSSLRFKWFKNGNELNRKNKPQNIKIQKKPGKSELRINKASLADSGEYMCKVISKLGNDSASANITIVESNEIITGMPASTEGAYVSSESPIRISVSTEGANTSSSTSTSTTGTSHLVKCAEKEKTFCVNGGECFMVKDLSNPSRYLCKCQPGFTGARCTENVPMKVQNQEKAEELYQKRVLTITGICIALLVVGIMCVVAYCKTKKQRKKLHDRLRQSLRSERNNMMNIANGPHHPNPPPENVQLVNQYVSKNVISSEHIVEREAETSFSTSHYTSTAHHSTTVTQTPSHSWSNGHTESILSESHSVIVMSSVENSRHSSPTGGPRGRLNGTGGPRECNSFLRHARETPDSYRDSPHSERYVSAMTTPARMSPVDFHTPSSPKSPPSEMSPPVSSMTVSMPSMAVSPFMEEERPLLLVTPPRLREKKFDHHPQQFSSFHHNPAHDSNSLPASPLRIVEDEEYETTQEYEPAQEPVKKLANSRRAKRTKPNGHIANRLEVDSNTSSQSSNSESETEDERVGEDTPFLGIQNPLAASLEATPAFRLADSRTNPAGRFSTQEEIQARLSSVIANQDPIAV
# [7] = system: Neuregulin-1 EGF-like domain; assay: binders of neuregulin-1 EGF-like domain, primary screen, biochemical, small-molecule microarray, 635 nm fluorescence (AID 1081); conditions: small-molecule microarray binding, higher = more signal;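 note: binding of the protein to compounds printed on small-molecule microarray slides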
# [8] = FRG1 promoter luciferase signal modulators, primary screen, FRG1 inhibition for FSHD, cell-based, C2C12 myotubes, firefly/Renilla luciferase, luminescence (AID 1084); conditions: higher = more signal, called active from +8 up or from −8 down
# [9] = binders of probe aFST on microarray, primary screen, stem cell growth factor project, biochemical, small-molecule microarray, fluorescence 635/667 (AID 1086); conditions: higher = more signal;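 note: score merges 667 nm fluorescence with signal-to-noise of each printed compound spot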
# [10] = binders of probe aHhip on microarray, primary screen, stem cell growth factor project, biochemical, small-molecule microarray, fluorescence 635/667 (AID 1087); conditions: higher = more signal;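 note: score merges spot fluorescence at 667nm with spot signal to noise ratio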
SMILES,composite z-score [1],composite z-score [2],composite z-score [3],composite z-score [4],composite z-score [5],composite z-score [6],composite z-score [7],z-score [8],composite z-score [9],composite z-score [10]
CCOC(=O)C1=CC[C@@H](c2ccccc2)N(S(=O)(=O)c2ccc(C)cc2)[C@H]1C(=O)OCC,0.138,-0.0127,0.338,0.641,1.25,-0.196,1.03,-2.4 (inactive),0.603,-0.108
[N-]=[N+]=NCc1ccccc1C[C@@]1(C(=O)NCC(O)CO)N=C(c2ccc(OCCCO)cc2)O[C@@H]1c1ccccc1CN=[N+]=[N-] (stereo not given in full),0.178,-0.342,0.0587,0.939,1.43,1.34,1.21,-0.429 (inactive),0.704,-0.115
CN(C)CCCCCCNC(=O)[C@H]1C[C@H]2C(=O)N[C@@H](CCCCN)C(=O)N2[C@H]1c1ccc(O)cc1,3.42,2.29,0.762,1.14,1.27,2.51,1.5,0.369 (inactive),3.49,1.84
COCCOC(=O)N1C(=O)[C@@]2(c3cc(C#CC4(O)CCCCCC4)ccc31)[C@H](C(=O)N1CCCCCCC1)[C@H]1C(=O)O[C@H](c3ccccc3)[C@H](c3ccccc3)N1[C@@H]2c1ccccc1OCCO,2.49,0.859,0.249,0.298,1.25,1.17,1.28,0.25 (inactive),2.2,1.04
COCCOC(=O)N1C(=O)[C@@]2(c3cc(C#Cc4ccc(OC)cc4)ccc31)[C@H](C(=O)N1CCN(c3ncccn3)CC1)[C@H]1C(=O)O[C@H](c3ccccc3)[C@H](c3ccccc3)N1[C@@H]2c1ccc(O)cc1,0.104,0.0053,-0.144,0.464,-0.202,0.169,0.542,-1.3 (inactive),0.218,-0.0994
CCCCC=C[C@@H](NC(=O)c1cccs1)c1ccccc1,0.144,0.583,0.121,0.308,1.1,0.736,0.858,-3.42 (inactive),0.409,0.913
C=CC[C@@]1(C(=O)NCC(O)CO)N=C(c2ccc(OCCCO)cc2)O[C@@H]1c1ccccc1N=[N+]=[N-] (stereo not given in full),0.638,1.22,0.0485,0.12,0.579,1.71,1.3,3.08 (inactive),1.39,0.158
CC(C)N1C(=O)C[C@@](C(=O)NCc2ccccc2)(c2ccc([N+](=O)[O-])cc2)[C@H]1c1ccc(CO)cc1,0.539,1.22,-0.138,-0.136,0.0796,-0.524,1.25,0.167 (inactive),-0.699,-0.201
O=C1[C@]2(CO)C=C(Br)[C@@H](C[C@@H]2c2ccccc2)[C@@]12CO2,-0.333,-0.61,-0.0507,-0.0238,0.0861,0.251,0.245,1.2 (inactive),-0.0624,-0.134
COc1ccc(C#Cc2ccc3c(c2)[C@]2(C(=O)N3)[C@H](c3ccc(O)cc3)N3[C@H](c4ccccc4)[C@H](c4ccccc4)OC(=O)[C@H]3[C@@H]2C(=O)NC[C@H](O)c2ccccc2)cc1,-0.127,0.0172,-0.0599,0.776,0.757,0.563,1.15,0.72 (inactive),0.317,-0.288
N#Cc1ccc(NN2C(C(O)C3CCCCC3)C=CC3C(=O)N(c4ccccc4)C(=O)C32)cc1 (stereo not given),0.0086,-0.433,0.0429,0.461,1.58,1.31,1.33,-0.585 (inactive),1.38,0.754
O=c1cccc(CCc2ccccc2)o1,-0.587,-0.322,-0.0909,0.0466,-0.321,0.93,1.16,1.17 (inactive),-0.104,0.0251
O=C(CCN1CCOCC1)c1cccc(O)c1,-0.302,1.79,-0.0521,0.628,1.31,1.23,1.17,-1.28 (inactive),0.852,-0.0953
C=C(COC)C(=O)CC[C@@H](OC(=O)c1cccnc1)c1ccc(CO)o1,-0.376,0.0139,-0.085,-0.0132,0.167,1.16,0.645,0.614 (inactive),0.0848,0.274
CO[C@H]1O[C@H](CO)[C@@H](OC(=O)Nc2ccc3c(c2)OCO3)[C@H](OC(=O)Nc2ccccc2)[C@H]1OC(=O)Nc1ccccc1,-0.142,0.436,0.0166,1,0.828,1.12,1.35,2.74 (inactive),0.697,-0.0645
C=CCOC(=O)[C@@H]1[C@H]2C(=O)O[C@H](c3ccccc3)[C@H](c3ccccc3)N2[C@H](c2ccc(OCCOC(=O)[C@@H]3C[C@@H]4C(=O)N[C@@H](Cc5ccccc5)C(=O)N4[C@@H]3c3cccc(OCCO)c3)cc2)[C@@]12C(=O)Nc1ccc(I)cc12,0.224,0.63,-0.0566,0.764,1.03,1.03,1.06,1.06 (inactive),0.043,-0.0196

SMILES,composite z-score [1],composite z-score [2],composite z-score [3],composite z-score [4],composite z-score [5],composite z-score [6],composite z-score [7],z-score [8],composite z-score [9],composite z-score [10]
CCOC(=O)C[C@H]1[C@H](OC(=O)c2ccc(-c3ccccc3)cc2)[C@@H](NC(=O)c2ccc(-c3ccccc3)cc2)c2cc(OCCCO)ccc2N1C(=O)Cc1ccc(OC)cc1,-0.263,-0.0676,-0.0525,0.0168,0.306,0.168,-0.489,0.712 (inactive),0.425,-0.226
C=CCNC(=O)[C@H]1[C@@H]2C(=O)O[C@@H](c3ccccc3)[C@@H](c3ccccc3)N2[C@@H](c2ccc(O)cc2)[C@]12C(=O)N(C(=O)OCCOC)c1ccc(C#CCCO)cc12,0.174,1.93,-0.154,0.932,0.0576,1.33,1.32,-4.26 (inactive),-0.0024,-0.0618
COC(=O)c1ccc(C(O)C2C=CC3C(=O)N(c4ccccc4)C(=O)C3N2Nc2ccc(C#N)cc2)o1 (stereo not given),0.042,0.465,0.0394,0.865,1.33,0.665,1.34,0.447 (inactive),0.478,-0.199
COc1ccc(CCN2C(=O)[C@@]3(Cc4ccccc42)c2ccccc2C(=O)N(Cc2ccccc2Cl)[C@H]3c2ccc(CO)cc2)cc1,0.451,-0.73,-0.0744,-0.249,-0.13,-0.221,0.834,-0.236 (inactive),-0.285,-0.0994
COc1ccc([Si](C)(C)[C@@H]2[C@@H](CC(=O)N(CCO)Cc3ccccc3)O[C@]3(C(=O)N(C)c4ccccc43)[C@H]2C)cc1,1.02,-0.135,-0.0336,0.628,0.525,0.872,1.11,-2.19 (inactive),1.21,0.411
O=C(CS)NCCCCCCNC(=O)[C@@H]1C[C@@H]2C(=O)N3CCC[C@H]3C(=O)N2[C@@H]1c1ccc(O)cc1,0.525,0.0083,-0.111,0.589,-0.473,0.494,1.38,0.999 (inactive),-0.28,-0.254
CCCNC(=O)[C@@]1(c2ccc([N+](=O)[O-])cc2)CC(=O)N(CC23CC4CC(CC(C4)C2)C3)[C@@H]1c1ccc(CO)cc1,-0.271,0.515,0.0422,0.303,0.143,0.582,0.791,-1.75 (inactive),1.13,0.358
[N-]=[N+]=NCc1ccccc1[C@@H]1OC(c2ccc(OCCCO)cc2)=N[C@]1(Cc1ccccc1N=[N+]=[N-])C(=O)NCc1ccccc1,-0.253,0.485,-0.0287,0.272,1.15,0.612,1.05,-1.66 (inactive),0.221,-0.113
O=C1OCCC=C[C@H]2OC34C=CCN(Cc5ccccc5)C(=O)[C@H]3N(CCCO)C(=O)[C@@H]4C12 (stereo not given in full),-0.274,0.0519,-0.116,-0.479,-0.747,-0.555,0.187,-0.138 (inactive),-0.327,-0.0003
COc1ccc(C#Cc2ccc3c(c2)[C@]2(C(=O)N3)[C@H](C(=O)NC[C@H](O)c3ccccc3)[C@H]3C(=O)O[C@H](c4ccccc4)[C@H](c4ccccc4)N3[C@@H]2c2ccccc2OCCO)cc1,-0.185,0.324,0.0128,0.688,1.29,1.56,1.19,0.162 (inactive),0.653,-0.0994
COCCOC(=O)N1C(=O)[C@@]2(c3cc(C#CCCO)ccc31)[C@H](c1ccccc1OCCO)N1[C@H](c3ccccc3)[C@H](c3ccccc3)OC(=O)[C@H]1[C@@H]2C(=O)N1CCN(c2ncccn2)CC1,0.546,-0.481,0.0763,0.949,1.55,1.66,1.26,-1.54 (inactive),1.4,0.463
Cc1ccc(S[C@]2(C(=O)NCCN3CCOCC3)CC(=O)N(Cc3cc(C(F)(F)F)cc(C(F)(F)F)c3)[C@@H]2c2ccc(CO)cc2I)cc1,0.428,-0.542,-0.131,-0.44,-0.297,1.98,0.0049,0.679 (inactive),0.0607,0.0333
C=CCOC(=O)[C@@H]1[C@H]2C(=O)O[C@H](c3ccccc3)[C@H](c3ccccc3)N2[C@H](c2ccc(OCCOC(=O)[C@@H]3C[C@@H]4C(=O)NCC(=O)N4[C@@H]3c3cccc(OCCO)c3)cc2)[C@@]12C(=O)Nc1ccc(I)cc12,-0.112,0.948,-0.119,0.818,1.18,1.29,1.35,0.536 (inactive),0.272,-0.0391
CC(C)CNC(=O)[C@@H]1c2ccccc2C(=O)N(Cc2cc(C(F)(F)F)cc(C(F)(F)F)c2)[C@H]1c1ccc(CO)cc1,0.491,-0.249,0.071,-0.365,-0.744,-0.27,0.401,0.53 (inactive),0.0438,0.224
COc1ccc([Si](C)(C)[C@@H]2[C@@H](CCn3cc([C@H](O)c4ccccc4)nn3)O[C@]3(C(=O)N(Cc4ccc(N5C(=O)c6cccc7cccc5c67)cc4)c4ccccc43)[C@H]2C)cc1,0.428,0.174,-0.162,-0.16,-0.574,0.569,0.594,-0.353 (inactive),-0.587,-0.199

# From PubChem BioAssay
